Source: PubChem (National Center for Advancing Translational Sciences (NCATS))
Pf Dd2 growth – inhibitors of Plasmodium falciparum Dd2 growth. AID 1347417. hit rate 4.3% among 120,000. P. falciparum Dd2 growth, SYBR Green, 72 h. Potency, µM (doses to about 28.9 µM), for the others: top-dose activity, negative = inhibition, hits mostly inhibitors; active = well fitted inhibition curve with a large enough effect;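 also: plate controls were DMSO vehicle for no effect and reference drug for full effect; nearly all actives have a fitted effect of over 65% in size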
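Infected erythrocytes (Dd2, 0.3% parasitemia, 2.5% hematocrit final) are added to compound in RPMI-1640/Albumax II medium, grown 72 h at 37C in low oxygen, then lysed with saponin/Triton-X containing SYBR Green and read by fluorescence.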
The depositor's hits bear a star; i = inactive; [ ] = dose if it differs, or a comment. The sample as a whole holds a higher share of hits than the screen did. Potency is read from the fitted curve at half-maximal effect.

SMILES | Pf Dd2 growth
Cc1ccc(-c2nc3c(cnn3-c3ccccc3)c(=O)n2-c2ccc(Cl)cc2)cc1 | i
O=C1CCN(C(=O)c2ccccc2)CCCC(C(=O)NCc2cccc(C(F)(F)F)c2)CCN1 (centres undefined) | -15.3%
NC1(C(=O)N2CCCC(N3CCN(Cc4ccc5c(c4)OCO5)CC3)C2)CC1 (centres undefined) | -16.5%
Cc1nnc(N2CCC(C(=O)NC3CCC(C)CC3)CC2)c2nn(-c3ccc(Cl)cc3)c(C)c12 (centres undefined) | 3.2%
CNC(=O)c1cc(-c2ccc(O)c(F)c2)cc2c1OCCN2Cc1cccnc1 | i
CC(=O)N1CCN(C(=O)C[C@@H]2c3nc(NC(=O)C4CCC4)sc3C[C@@H]3[C@](C)(CO)[C@H](O)CC[C@]32C)CC1 | -21.9%
Cc1ccn2c(C(=O)NCc3cccnc3N3CCN(C)CC3)c(C)nc2c1 | -9.9%
Cc1noc(-c2cn(C3CCN(C(=O)Cc4ccsc4)C3)nn2)n1 (centres undefined) | i
Cc1ccc(-c2nccn3cc(C(=O)N4CCN(c5ncccn5)CC4)nc23)cc1 | i
O=C1CCN(C(=O)C2CCN(C(=O)COc3ccccc3)CC2)CCCCCCN1 | -2.4%
CC(C)n1cc(C(=O)N2C[C@@H](CN3CCOCC3)[C@@H](CO)C2)cn1 | -7.5%
CCOCCCNC(=O)c1cc2c(=O)n(C)c3ccccc3c2n1C | 7.9%
Cc1ccc(OC2(C(=O)N[C@H]3CCc4ccccc43)CCNCC2)cc1 | 7.94µM*
CCCc1nc(C(=O)NC(C)c2nncn2CCOC)cs1 (centres undefined) | 0.0%
O=C1[C@H]2CN(Cc3ccc(F)c(Cl)c3)C[C@H]2C(=O)N1Cc1ccc2c(c1)OCO2 | i
COCC[C@]1(O)CCN(C(=O)CCCc2ccccc2)C[C@H]1C | -7.6%
Fc1ccc(CCC2CCCN(Cc3nccs3)C2)cc1F (centres undefined) | i
CCN1c2cc(C(=O)Nc3ccc(C)cc3C)ccc2C(=O)N2CCCCCC21 (centres undefined) | i
CCN1c2cc(C(=O)Nc3ccc(F)c(F)c3)ccc2C(=O)N2CCCCC21 (centres undefined) | -2.8%
COc1ccc(OC)c(NC(=O)c2c(NCc3ccc(OC)c(OC)c3)sc3c2CCC3)c1 | 7.94µM*
Cc1ccc(-c2cn3c(n2)sc2cc(C(=O)NCCCc4ccccc4)ccc23)c(C)c1 | 5.01µM*
CC1=C[C@@H](CN2CCOCC2)[C@H](C(C)C)C[C@H]1Cc1nnc(-c2ccncc2)o1 | -12.5%[44.1 µM]
O=C(Cc1ccccc1F)NCCC1CCN(C(=O)Nc2ccc(F)cc2F)CC1 | i
COCC1CN(C(C)=O)CC12CCN(C(=O)c1ccc(C)cc1C)CC2 (centres undefined) | 15.7%
FC(F)(F)c1ccc2nc([C@H]3CCN(CC4CC4)C3)[nH]c2c1 | 12.6µM*
SMILES | Pf Dd2 growth
Cc1ccc(-c2ccc3nnc(CNC(=O)c4cccnc4)n3n2)cc1 | -15.8%
COc1ccc(C(=O)NCC(c2ccc(Cl)cc2)N2CCCCC2)cc1 (centres undefined) | -9.6%
CC(C)N[C@H]1C[C@@H](Cc2cc(-c3ccccc3)on2)C1(C)C | -8.3%[44.1 µM]
CN(C)Cc1nnc(C2CC(NC(=O)c3ccc4c(c3)CCCO4)C2)n1C (centres undefined) | 6.4%
COc1ccc(-c2cc(-c3cccc(O)c3)cn3cncc23)cc1 | 1.26µM*
O=C(CN1CCNCC1)NCc1nc(-c2cccc(F)c2)c(-c2ccccn2)[nH]1 | -16.3%
COc1ccc2c(c1)OCC(CNC(=O)c1scc3c1OCCO3)C2 (centres undefined) | -19.5%
CCC(Sc1nncn2c1cc1occc12)C(=O)Nc1ccc(C)c(Cl)c1 (centres undefined) | 14.1µM*
COc1nccnc1NC1CCNCC1 | 36.9%[5.79 µM]
O=C1N(CCc2ccccc2)CCOC12CCN(Cc1ccc(F)c(Cl)c1)CC2 | -9.9%[44.1 µM]
O=C1Cc2c(-c3ccsc3)n[nH]c2CN1CC1CC1 | -27.2%[44.1 µM]
CCOc1ccccc1NC(=O)N1CCCC(Cc2ncc(C)n2C(C)C)C1 (centres undefined) | 1.78µM*
CCn1nccc1C(=O)N1CCC(c2noc(-c3cnccn3)n2)C1 (centres undefined) | 31.1%[5.79 µM]
CC(C)C[C@@H]1N[C@H](C(=O)NC2CCCC2)Cc2cn(CC3CC3)c3cccc1c23 | -16.3%[44.1 µM]
O=C(Nc1ccc2ncnc(N3CCCC3)c2c1)c1ccc(OC(F)(F)F)cc1 | -20.0%
O=C(CCc1ccccc1)N1CCC(Cc2nc(-c3ccc(F)cc3)no2)CC1 | i
COCCC(=O)N1CCc2nc(N3CCN(C)CC3)sc2C1 | 5.6%
Cc1ccccc1C(=O)N(C)Cc1ccc(F)cc1 | i
O=C(Nc1ccc([C@@H](O)[C@H]2COCC(=O)N2Cc2ccc(F)cc2)cc1)c1ccccc1 | i
COc1ccc(NC(=O)c2sc3nc4c(cc3c2N)CN(Cc2ccccc2)CC4)cc1 | i
COc1cccc(CNC(=O)[C@@H]2C[C@@H](O)CN2C2CCN(C(=O)Cc3ccc(Cl)cc3)CC2)c1 | 12.6µM*
CCOc1ccccc1NC(=O)Nc1cc2c(cc1N1CCCCC1)n(CC)c(=O)n2CC | 11.2µM*
